CHT PAM = CHT positive allosteric modulators, primary screen, cell-based, membrane potential dye, choline EC20 | CHT-expressing cells; stronger effect = higher value; LV-AA mutant CHT in HEK293 cells | B-score at 10 µM | hit rate 0.49% among 310,000;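 active = initial fluorescence not abnormally high and integrated response B-score, plate-corrected, over 3 SD above library mean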
Target sequence (Q9GZV3 whole entry, looked up): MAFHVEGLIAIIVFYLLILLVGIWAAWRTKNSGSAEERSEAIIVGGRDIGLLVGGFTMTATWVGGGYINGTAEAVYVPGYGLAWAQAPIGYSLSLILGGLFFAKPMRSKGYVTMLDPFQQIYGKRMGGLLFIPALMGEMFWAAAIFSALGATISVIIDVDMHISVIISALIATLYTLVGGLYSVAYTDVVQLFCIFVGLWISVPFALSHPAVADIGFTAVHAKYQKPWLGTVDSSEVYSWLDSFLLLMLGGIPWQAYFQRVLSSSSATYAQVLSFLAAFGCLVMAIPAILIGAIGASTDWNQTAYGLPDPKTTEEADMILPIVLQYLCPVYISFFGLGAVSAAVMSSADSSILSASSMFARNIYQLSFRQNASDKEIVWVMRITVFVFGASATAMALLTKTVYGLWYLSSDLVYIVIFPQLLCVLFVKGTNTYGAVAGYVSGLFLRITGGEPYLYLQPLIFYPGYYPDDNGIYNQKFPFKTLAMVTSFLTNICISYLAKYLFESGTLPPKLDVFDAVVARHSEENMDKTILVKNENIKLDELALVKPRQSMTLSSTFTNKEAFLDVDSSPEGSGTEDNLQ
CHT block = inhibitors of human choline transporter CHT | CHT-expressing cells, membrane potential dye, choline response; stronger effect = lower value | High affinity choline transporter 1 (Homo sapiens), Q9GZV3 | hit rate 0.86% among 310,000 | AID 488975, 2010 | B-score at 10 µM;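 active = B-score over 3 SD under the library average, and starting fluorescence ratio not unusually high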;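 also: choline stimulus applied at its EC90 after an EC20 pre-addition; B-score computed on integrated fluorescence ratio after choline addition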
Rce1 inhib = yeast Rce1p protease inhibitors, primary screen, biochemical, fluorescence, cell-free homogeneous | yeast membranes, quenched prenylated peptide cleavage fluorescence | CAAX prenyl protease 2 (Saccharomyces cerevisiae (strain ATCC 204508 / S288c)), Q03530 | AID 2563, 2010 | calls only | hit rate 0.27% among 290,000;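 active = fall in fluorescence gain of 50% or more versus controls, with final raw signal at or below 3038400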;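 also: plate controls were neutral control wells for no effect and wells lacking membranes for full effect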
TMEM16A act = TMEM16A chloride channel activators or potentiators, primary screen, cell-based, HTS. B-score at 10 µM. HEK293 TMEM16A/YFP-H148Q/I152L, iodide quench fluorescence; stronger effect = lower value. hit rate 0.3% among 340,000;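 active = fluorescence-ratio B-score plate-corrected deviation score at least 3 library SD below zero, with starting fluorescence score within 5 deviations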;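 also: channel opened by trigger with iodide after compound preincubation; score built on the fluorescence ratio of max minus min over baseline; more negative score means more quench and so TMEM16A activation or potentiation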
Kir21 block = inhibitors of mouse Kir2.1 inward-rectifier potassium channel. HEK293-Kir2.1, FluxOR thallium flux fluorescence; stronger effect = lower value. hit rate 0.85% among 310,000. AID 1672, 2009. B-score at 10 µM. Inward rectifier potassium channel 2 (Mus musculus), P35561;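 active = fluorescence ratio B-score at or below minus 3 SD of library scores, with starting-brightness B-score within 2 SD, cut at about -4.2 in these data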;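 also: channel flux triggered by added potassium and thallium sulfate stimulus; B-score of peak minus minimum fluorescence over baseline after thallium stimulus; more negative B-score means stronger Kir2.1 block with less thallium influx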
TMEM16A inh = TMEM16A chloride channel inhibitors, primary screen, cell-based, HTS; Anoctamin-1 (Mus musculus), Q8BHY3; HEK293 TMEM16A/YFP iodide influx fluorescence, ionomycin; normalized B-score (activity score, 25-100; higher = stronger inhibition) at 10 µM; hit rate 1.2% among 310,000; AID 588511, 2011;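 active = ratio plate-corrected score three or more library SD toward inhibition, starting fluorescence score within five deviations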;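 also: score derived from kinetic fluorescence span divided by baseline fluorescence per well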
Starred values were filed as active, the others as inactive; i = inactive; · = not tested or not shown; + = active, no number. Only some compounds are listed: those with a hit (about 3.2% of all), similar ones and a draw of the others.

SMILES	CHT PAM	CHT block	Rce1 inhib	TMEM16A act	Kir21 block	TMEM16A inh
CN(C(=O)c1ccc(NC(=O)Cc2cccc(NC(=O)C3CCN(C(=O)C4CCCC4)CC3)c2)cc1)C1CCCC1	·	·	·	i	·	·
CC(OC(=O)/C=C/c1ccc2ccccc2n1)C(=O)N(C)c1ccccc1 (stereo not drawn)	·	·	·	i	·	·
CN(C)CCCn1cnc2c(c1=N)C(c1ccccc1)c1ccc3ccccc3c1O2 (stereo not drawn)	i	i	i	i	-7.2*	i
O=C(O)c1cn(C2CC2)c2cc(N3CCN(S(=O)(=O)c4ccc5c(c4)OCCO5)CC3)c(F)cc2c1=O	i	i	i	i	-0.63	i
CCCc1cnc(NCCNCC(O)COc2ccc(Cl)c(Cl)c2)nc1 (stereo not drawn)	i	i	i	i	-6.5*	i
Cc1ccc(CN2CCC(C(=O)Nc3cccc(-c4cccc(F)c4)c3)CC2)o1	i	i	i	i	-5.1*	i
CCOc1ccc2c(ccc(/C=C/c3cc(C)c4cccnc4c3O)[n+]2C)c1	·	·	·	i	·	·
OCCN1CCN(CCCN2c3ccccc3Sc3ccc(C(F)(F)F)cc32)CC1	i	i	i	i	-7.1*	i
CCOC(=O)CC1(NC(=O)C2CCC(=O)N(CCc3ccccc3)C2)CCCCC1 (stereo not drawn)	i	i	i	i	-0.74	i
C=CCn1c(SCc2cccc3ccccc23)nnc1-c1cccnc1	i	i	i	i	-6.4*	i
Cc1cc(-c2cc(-c3ccc(Cl)cc3)nc(N)c2C#N)co1	i	i	i	i	-4.9*	i
Cc1nc2scc(-c3ccccc3)c2c(=O)n1N=C1C=CC(=O)C=C1	·	·	i	·	-6.8*	·
Nc1ncc(S(=O)(=O)c2ccc(Cl)cc2)c(N)n1	i	i	i	i	-0.23	i
COc1ccc(OC)c(S(=O)(=O)NCc2csc(-c3ccccc3)n2)c1	i	i	i	i	-4.2*	i
Cc1cc(C)c(S(=O)(=O)c2cccc(Cl)c2)c(Cl)n1	i	i	i	i	-0.36	i
Cc1csc(NC(=O)C(C)Oc2ccc(Br)cc2)n1 (stereo not drawn)	i	i	i	i	-5*	i
O=C(CC(SCc1ccco1)c1ccc(O)cc1)c1cccs1 (stereo not drawn)	i	i	i	i	-4.8*	i
CCOc1ccc(NS(=O)(=O)c2cc(NC(=O)c3cccc(C)c3)ccc2Cl)cc1	i	i	i	i	1.1	i
C/C(CC(=O)Nc1cc(C)ccn1)=N\NC(=O)c1ccc(C(C)(C)C)cc1	i	i	·	i	0.87	i
COc1ccc(CNC(=O)CN(C)Cc2ccc(SC)cc2)cc1	i	i	i	i	-6.8*	i
CCCCn1c(N)c(N(Cc2ccccc2OC)C(=O)C(C)Oc2ccc(Cl)cc2)c(=O)[nH]c1=O (stereo not drawn)	i	i	i	i	0.35	i
O=C(CSc1nnc(Cn2nnc3ccccc32)o1)N(Cc1ccc(Cl)cc1)c1ccccc1	i	i	i	i	0.05	100*
COc1ccccc1NC(=O)/C(=C\c1cccnc1)NC(=O)c1ccc(C)cc1	i	i	+	i	2.4	i
CCC(C)NC(=O)CN1c2cccc3cccc(c23)S1(=O)=O (stereo not drawn)	i	i	i	-7.2*	-2.3	i
Cc1ccc(NC2CCCN(C(=O)c3cccc(-c4ncc[nH]4)c3)C2)cc1C (stereo not drawn)	i	i	i	i	0.24	i
SMILES	CHT PAM	CHT block	Rce1 inhib	TMEM16A act	Kir21 block	TMEM16A inh
CC(C)CCNc1nc(-c2ccco2)c2c(c1C#N)CCCC2	i	i	i	i	-0.15	i
COc1ccc(C(CNC(=O)c2c(C)nn(Cc3ccc(C)cc3)c2Cl)N2CCOCC2)cc1 (stereo not drawn)	·	·	·	i	·	·
Cc1nn(-c2ccccc2)c(Cl)c1/C=N/Nc1nc2ccccc2[nH]1	i	i	i	-7.3*	0.51	i
CC(C)CN(CC(C)C)C(=S)Nc1ccc(Cl)cc1	i	i	i	i	-0.18	i
Fc1ccc(CN2CCCCCCC2)cc1	i	i	i	i	0.18	i
COc1ccc(-n2sc3c(c2=S)-c2cc(OC)ccc2NC3(C)C)cc1	i	i	i	i	0.23	i
O=C1Nc2ccccc2C1=Nc1ccc2[nH]c3ccccc3c2c1	·	·	·	i	·	·
Cc1nnc(SCC(=O)NC2CCCC2)n1-c1ccccc1	·	·	·	i	·	·
O=C(Nc1ccccc1)/C(=C/c1ccc(F)cc1)NC(=O)c1ccco1	i	i	·	i	2	i
CCOC(=O)C1=C(C)N=c2s/c(=C/c3cccc([N+](=O)[O-])c3O)c(=O)n2C1c1ccccc1 (stereo not drawn)	i	-8*	i	i	1.1	100*
O=C(CC1C(=O)NCCN1CC1CCCCC1)NCCc1ccc(F)cc1 (stereo not drawn)	i	i	i	i	-0.04	i
CSc1nnc(N2C(=O)C(O)=C(C(=O)c3ccco3)C2c2ccc(F)cc2)s1 (stereo not drawn)	i	i	i	-6.6*	-2.7	i
Cc1cc(SCC(=O)NCCC2=CCCCC2)nc2ccccc12	i	i	i	i	-16*	i
CCCCc1ccc(NC(=S)Nc2ccc(Cl)c(S(=O)(=O)N(C)C)c2)cc1	i	i	i	i	0.14	100*
Cc1ccccc1C(=O)Nc1nc(=S)ss1	i	i	i	i	-0.05	100*
COc1ccc(S(=O)(=O)NCCSc2ccc(C)cc2)cc1OC	i	i	i	i	-5.2*	i
N#C/C(=C(/O)c1ccc(F)cc1)c1nc2ccccc2s1	i	i	i	i	-0.91	25*
COc1ccc(OC)c(/C=N\NC(=O)CSc2nnc(CCCc3ccc(OC)c(C)c3)o2)c1	i	i	i	i	0.62	100*
Clc1ccccc1CSc1nnc(-c2cccnc2)n1Cc1ccco1	i	i	i	i	-4.4*	i
CCCCN(C)C(=O)Cn1ncc2c3ccccc3n(CCC)c2c1=O	i	i	i	i	0.99	i

High-throughput results as filed in PubChem BioAssay.
